Measured values: PubChem BioAssay (Tox21)
Records with an inconclusive call do not appear. Activity calls are given as the source filed them. Calls follow the shape of the full dose curve. Non-standard residues stand in square brackets, D forms with d. Residues, ends and D or L forms follow the SMILES beside them. *: point of attachment. Sta = CC(C)C[C@H](N)[C@@H](O)CC(=O)O; Isovaleryl = CC(C)CC(=O)*

Tests used:
[1] = biological target: Acetylcholinesterase (Homo sapiens) (UniProt P22303); assay: Acetylcholinesterase (AChE) small molecule antagonists: colormetric cell-based qHTS assay (AID 1347395); also: nearly all actives have a fitted effect of over 30% in size
Sequence of Acetylcholinesterase (Homo sapiens) (P22303 whole entry, looked up): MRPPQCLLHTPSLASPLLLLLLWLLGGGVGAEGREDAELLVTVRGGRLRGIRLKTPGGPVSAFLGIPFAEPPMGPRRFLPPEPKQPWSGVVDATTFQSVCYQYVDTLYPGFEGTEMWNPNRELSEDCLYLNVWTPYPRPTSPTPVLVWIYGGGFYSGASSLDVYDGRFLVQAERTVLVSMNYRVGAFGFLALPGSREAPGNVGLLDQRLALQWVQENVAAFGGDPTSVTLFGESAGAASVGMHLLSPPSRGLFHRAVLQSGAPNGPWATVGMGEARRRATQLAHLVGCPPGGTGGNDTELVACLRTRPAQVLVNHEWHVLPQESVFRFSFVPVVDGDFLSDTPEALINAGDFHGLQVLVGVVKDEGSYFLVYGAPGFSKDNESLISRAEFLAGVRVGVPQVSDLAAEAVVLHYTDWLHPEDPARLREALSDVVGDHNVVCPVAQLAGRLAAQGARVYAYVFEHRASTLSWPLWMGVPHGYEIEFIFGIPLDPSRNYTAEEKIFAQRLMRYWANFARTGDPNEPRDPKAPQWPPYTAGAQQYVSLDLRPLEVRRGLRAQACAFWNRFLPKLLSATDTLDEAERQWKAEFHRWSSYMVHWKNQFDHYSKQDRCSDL
How it was run: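 Cells (SH-SY5Y, 2,000 per well) are seeded and left overnight at 37 C. Compound is added for 30 min, then DTNB and acetylthiocholine for a further 90 min at 37 C before absorbance-based thiocholine detection.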

[2] = biological target: Acetylcholinesterase (Homo sapiens) (UniProt P22303); assay: Acetylcholinesterase (AChE) small molecule antagonists: enzyme-based qHTS assay (AID 1347397); conditions: Potency: AChE enzyme activity inhibition; outcome: AChE enzyme activity inhibition; also: nearly all actives have a fitted effect of over 55% in size
How it was run: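 In this quantitative HTS, compounds from the Tox21 10K collection were preincubated 30 min at ambient temperature with recombinant human AChE dispensed at 50 mU/mL. Hydrolysis of acetylthiocholine was then followed for 10 min by DTNB colour development.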

[3] = biological target: Acetylcholinesterase (Homo sapiens) (UniProt P22303); assay: Acetylcholinesterase (AChE) small molecule antagonists: fluorescence cell-based qHTS assay (AID 1347398); conditions: Potency: AChE activity; outcome: AChE activity; also: nearly all actives have a fitted effect of over 50% in size
How it was run: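 Cells (SH-SY5Y) attached overnight, were dosed with compound or DMSO vehicle for 30 min at 37 C, and then incubated 40 min at room temperature with acetylthiocholine and Thiolite Green; green fluorescence indexed AChE activity.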

[4] = biological target: Acetylcholinesterase (Homo sapiens) (UniProt P22303); assay: Acetylcholinesterase (AChE) small molecule antagonists: enzyme-based qHTS assay with human liver microsomes (AID 1347399); conditions: Potency: qHTS inhibition; outcome: qHTS inhibition; also: nearly all actives have a fitted effect of over 60% in size
How it was run: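 Recombinant human AChE (50 mU/mL in the enzyme mix) and human liver microsomes (0.25 mg/mL final) were preincubated with compound and NADPH (0.25 mg/mL final) for 30 min at 37 C. Acetylthiocholine/DTNB was then added; thiocholine was read colorimetrically after 10 min at room temperature.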

Measured: Potency

Cc1cc(O)cc(C)c1Cl
inactive: all assays above

Cc1ccccc1Cl
inactive: all assays above

c1cc(N(CC2CO2)CC2CO2)ccc1OCC1CO1 (centres undefined)
inactive: all assays above

Cc1c(C)c2c(c(C)c1OC(=O)c1cccnc1)CC[C@@](C)(CCC[C@H](C)CCC[C@H](C)CCCC(C)C)O2
inactive: all assays above

Fc1ccccc1
inactive: all assays above

C=Cc1cccc(C)c1
inactive: all assays above

CN1C(C)(C)CC(O)CC1(C)C
inactive: all assays above

CCCNC(C)C(=O)Nc1c(C)csc1C(=O)OC (centres undefined)
inactive: all assays above

CCC(C)(C)C(=O)O[C@H]1C[C@@H](C)C=C2C=C[C@H](C)[C@H](CC[C@@H]3C[C@@H](O)CC(=O)O3)[C@H]21
inactive: all assays above

CCN1C=CN(C)C1C (centres undefined)
inactive: all assays above

O=c1[nH][nH]c2ccccc12
inactive: all assays above

Clc1cc(Cl)c(Cl)c(Cl)c1Cl
inactive: all assays above

CC(C)(c1ccc(Oc2ccc(N)cc2)cc1)c1ccc(Oc2ccc(N)cc2)cc1
inactive: all assays above

CCCCCCCCSCC
inactive: all assays above

O=C(O)CS
inactive: all assays above

CC(=O)O[C@]1(C(C)=O)CC[C@H]2[C@@H]3C=C(Cl)C4=CC(=O)CC[C@]4(C)[C@H]3CC[C@@]21C
inactive: all assays above

c1ccc2c(c1)ccc1ccccc12
inactive: all assays above

CC(NCCC(c1ccccc1)c1ccccc1)c1ccccc1 (centres undefined)
inactive: all assays above

O=C1NC(c2ccccc2)(c2ccccc2)C(=O)N1COP(=O)(O)O
inactive: all assays above

O=C(O)c1ccc(S(=O)(=O)N(Cl)Cl)cc1
inactive: all assays above

CC(C)CC(=O)N[C@H](C(=O)N[C@H](C(=O)N[C@@H](CC(C)C)[C@@H](O)CC(=O)N[C@@H](C)C(=O)N[C@@H](CC(C)C)[C@@H](O)CC(=O)O)C(C)C)C(C)C (Isovaleryl-VV[Sta]A[Sta]-OH)
inactive: all assays above

COC(=O)N[C@H](C(=O)N[C@@H](Cc1ccccc1)[C@@H](O)CN(Cc1ccc(-c2ccccn2)cc1)NC(=O)[C@@H](NC(=O)OC)C(C)(C)C)C(C)(C)C
inactive: all assays above

C=C(C)C(=O)O[C@H]1C[C@@H]2CC[C@@]1(C)C2(C)C
inactive: all assays above

CC(=O)N(CC(O)CN(C(C)=O)c1c(I)c(C(=O)NCC(O)CO)c(I)c(C(=O)NCC(O)CO)c1I)c1c(I)c(C(=O)NCC(O)CO)c(I)c(C(=O)NCC(O)CO)c1I (centres undefined)
inactive: all assays above

COCC(C)OC(C)=O (centres undefined)
inactive: all assays above

N#CCc1ccc(Cl)cc1Cl
inactive: all assays above

Cc1ccc2ccccc2c1[N+](=O)[O-]
inactive: all assays above

Cc1ccc(Cl)cc1N
inactive: all assays above

CC12CCC(CC1=O)C2(C)C (centres undefined)
inactive: all assays above

c1ccc2c(c1)[nH]c1ccccc12
inactive: all assays above

Oc1ccc2c(c1)OC[C@@H](N1CCC(O)(c3ccc(F)cc3)CC1)[C@H]2O
inactive: all assays above

COc1ccccc1OC(=O)Oc1ccccc1OC
inactive: all assays above

O=C(O[C@@H]1Cc2c(O)cc(O)cc2O[C@@H]1c1cc(O)c(O)c(O)c1)c1cc(O)c(O)c(O)c1
inactive: all assays above

CC(C)(C)c1ccc(S)cc1
inactive: all assays above

O=C(O)CP(=O)(O)O
inactive: all assays above

CCOC(=O)CCC(C)=O
inactive: all assays above

CC(C)CCCCCCOC(=O)C1CCCCC1C(=O)OCCCCCCC(C)C (centres undefined)
inactive: all assays above

CC(C)Nc1cccnc1N1CCN(C(=O)c2cc3cc(NS(C)(=O)=O)ccc3[nH]2)CC1
inactive: all assays above

C=CCOC(=O)/C=C\C(=O)OCC=C
inactive: all assays above

O=C(Nc1ccccc1)c1cc([N+](=O)[O-])ccc1Cl
inactive: all assays above

CC(=O)Oc1ccc2c(c1)CC[C@@H]1[C@@H]2CC[C@]2(C)[C@@H](O)CC[C@@H]12
inactive: all assays above

Cc1oc(-c2ccccc2)nc1CCC(=O)c1ccc(CC2SC(=O)NC2=O)cc1 (centres undefined)
inactive: all assays above

C=CCCC=C
inactive: all assays above

CCO/C=C1\N=C(c2ccccc2)OC1=O
inactive: all assays above

COc1cc(C)c(Cc2cnc(N)nc2N)cc1OC
inactive: all assays above

Cc1nn(C)c(Oc2ccccc2)c1/C=N/OCc1ccc(C(=O)OC(C)(C)C)cc1
inactive: all assays above
